Source: PubChem (several laboratories)
Most compounds without a hit are left out; they make up all but 6.7% or so of the library.
FBA Mtb inh – Mtb fructose-bisphosphate aldolase inhibition. purified M. tuberculosis FBA, fluorescence read-out. AID 588726. P9WQA3. inhibition, % at 1 µM. hit rate 2.3% among 360,000; in the data active = inhibition above about 27%;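 also: 0% = vehicle and 100% = reference inhibitor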
Target sequence (P9WQA3 whole entry, looked up): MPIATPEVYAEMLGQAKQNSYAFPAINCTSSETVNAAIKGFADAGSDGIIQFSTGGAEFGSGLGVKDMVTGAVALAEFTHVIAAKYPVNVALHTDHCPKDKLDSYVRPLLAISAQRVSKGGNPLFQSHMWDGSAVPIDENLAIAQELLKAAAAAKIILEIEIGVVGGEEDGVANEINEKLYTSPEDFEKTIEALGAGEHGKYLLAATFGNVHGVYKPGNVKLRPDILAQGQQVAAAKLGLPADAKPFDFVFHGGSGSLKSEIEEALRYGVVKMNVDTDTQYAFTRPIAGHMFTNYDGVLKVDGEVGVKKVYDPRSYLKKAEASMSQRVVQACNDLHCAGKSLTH
BoNT F protease – BoNT F light chain protease inhibition; hit rate 0.22% among 360,000; Multiplex microsphere protease cleavage assay, flow cytometry; AID 588497; inhibition, % at 10 µM; in the data active = inhibition above about 35%, passing the limit was not always enough; inconclusive = no clear call, values can overlap the other calls; also: plate controls were buffer without enzyme for full effect and enzyme alone for no effect
GDH-TPI inh – GDH-TPI coupled enzyme inhibition counter-screen; GDH-TPI coupled enzyme counterscreen, NADH absorbance; AID 588335; hit rate 1.2% among 360,000; inhibition, % at 4.8 µM; in the data active = inhibition above about 30%;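 also: 0% = DMSO wells and 100% = wells lacking the enzyme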
Anthrax LF prot – anthrax lethal factor protease inhibition. inhibition, % at 10 µM. AID 588501. multiplex microsphere protease cleavage assay, LF. hit rate 0.12% among 360,000. P15917; also: plate controls were buffer without enzyme for full effect and enzyme alone for no effect
BoNT A protease – BoNT A light chain protease inhibition; multiplex microsphere protease substrate cleavage, flow cytometry; inhibition, % at 10 µM; hit rate 0.17% among 360,000; AID 588499; also: plate controls were buffer without enzyme for full effect and enzyme alone for no effect
Bead autofluor – counter-screen for toxin protease inhibitors: compound fluorescence | AID 624483 | hit rate 3.1% among 360,000 | fluorescence intensity (test concentration not listed) | compound autofluorescence counterscreen, microsphere flow cytometry; hits give high values; in the data active = fluorescence intensity above about 16000; inconclusive = no clear call, values can overlap the other calls
Numbers without * were called inactive; ? = inconclusive; . = not tested or not shown; + = active, no number. Rule as the data show it, unless noted: active = inhibition above about 30%; inconclusive = no clear call, values can overlap the other calls; inactive = below that.

SMILES	FBA Mtb inh	BoNT F protease	GDH-TPI inh	Anthrax LF prot	BoNT A protease	Bead autofluor
CCOC(=O)c1sc(=S)n(-c2ccccc2)c1N(C(C)=O)C(C)=O	0	2	11	8	1	4570
CCC(=O)N(CCC(c1ccco1)c1ccccc1OC)Cc1cccs1 (stereo unspecified)	2	0	-7	-1	0	23755*
COC(=O)c1ccc2c(=O)n(NC(=O)C(c3ccccc3)c3ccccc3)c(=S)[nH]c2c1	-1	-2	9	2	?	16293*
O=C(CSc1ncccn1)NCc1ccccc1	4	-2	-12	8	-2	10053
COc1ccc(/C=C(/NC(=O)c2ccccc2)c2nc3ccc(Cl)cc3[nH]2)cc1OC	3	-11	36*	0	2	2071
COc1ccccc1NS(=O)(=O)c1cc([N+](=O)[O-])ccc1N/N=C/c1c(C)[nH]c2ccccc12	0	-62	7	-28	5	16725*
Cc1c(/C=N\NC(=O)c2ccc(F)cc2)cnn1C	2	-2	10	2	0	2013
CC(C)n1nc(C(=O)Nc2nnc(SCc3c(Cl)cccc3Cl)s2)c2ccccc2c1=O	3	13	12	0	10	19535*
COc1cc(CNc2ccc3[nH]c(=O)[nH]c3c2)ccc1OCc1ccc(F)cc1	-1	-1	5	-20	-3	4616
Cc1oc2c(CN3CCCC3)c(O)ccc2c(=O)c1Oc1ccccc1Br	+	-5	24	-1	0	9893
CCOC(=O)CSc1nnnn1-c1cc(OC)ccc1OC	-2	0	5	-2	0	16299*
COC(=O)CSc1nnc(CNC(=O)c2cccc(C)c2)n1-c1ccccc1OC	0	5	0	-6	?	22455*
CC(=O)Nc1ccc(S(=O)(=O)N2CCN(c3cc4c(cc3[N+](=O)[O-])n(C)c(=O)n4C)CC2)cc1	2	7	14	-8	7	21248*
COCCNC(=S)NCCCNc1nc2cc3c(cc2cc1C#N)OCO3	180*	8	5	8	7	9424
CC[n+]1c(/C=C/N(C)c2ccccc2)oc2ccc(Cl)cc21	-5	17	46*	2	2	9688
Cc1cc(=O)oc2c(C)c(OCC(=O)NCc3ccccn3)ccc12	5	3	11	2	0	5299
COc1cc2c(cc1OC)-c1n[nH]c(=S)n1C(C)(C)C2	4	-5	3	-12	-1	4903
CC1=C(C(N)=O)C(c2ccc(Cl)cc2Cl)n2ncnc2N1 (stereo unspecified)	0	-2	17	-1	0	21777*
CCCn1[nH]cc(SC)c(=O)c1=O	1	0	17	1	?	16432*
CC(=O)Nc1ccc(/C=C(\C#N)C(=O)NCc2ccccc2)cc1	-2	-4	22	0	0	2668
N/C(=N\N=C\c1ccc(O)cc1O)N[N+](=O)[O-]	1	-14	36*	3	-1	4247
O=C(N/N=C/c1cc(O)ccc1Br)c1cccnc1	5	2	15	-2	1	3757
O=c1[nH]c(/C=C/c2ccc([N+](=O)[O-])cc2)c([N+](=O)[O-])c(=O)[nH]1	0	-1	31*	-1	2	3426
COc1ccc(C(c2nnnn2Cc2cccs2)N2CCN(c3ccccc3F)CC2)cc1 (stereo unspecified)	2	-9	-4	-5	-2	4190
Cc1c(Cc2ccccc2)c(=O)oc2cc(OCc3ccc(C(=O)O)cc3)ccc12	17	-13	10	-1	-2	3296
SMILES	FBA Mtb inh	BoNT F protease	GDH-TPI inh	Anthrax LF prot	BoNT A protease	Bead autofluor
CCc1c(C)nc2ncnn2c1Nc1ccc(C)c(C)c1	2	-2	4	-3	0	3000
C[C@H](CO)N1C[C@H](C)[C@@H](CN(C)Cc2ccc(-c3ccccc3)cc2)Oc2c(NS(=O)(=O)c3cccs3)cccc2C1=O	-1	1	-3	-2	0	3524
COc1ccc(OC(=O)c2cccc(S(=O)(=O)N3CCCC3)c2)cc1	4	-5	7	-3	-5	24453*
Cc1cccc(C(=O)OCC(=O)c2cccc(Br)c2)c1O	1	1	6	-1	2	5922
Cn1ccc2c(-c3ccc(C(C)(C)C)cc3)cc3c(c21)C1CCC3O1 (stereo unspecified)	11	5	.	-8	1	6243
Cc1ccc(NS(=O)(=O)c2cc([N+](=O)[O-])ccc2N/N=C/c2sc(N3CCOCC3)nc2-c2ccccc2)c(C)c1	-1	-4	7	6	1	5747
CC(=O)Nc1ccc(SCC(=O)NNC(=O)CN(C)S(=O)(=O)c2ccc(C)cc2)cc1	4	-4	4	-1	-2	?
Cc1ccc(CNC(=O)CN2C(=O)COc3ccc(C)cc32)cc1	2	1	-8	-4	1	19416*
O=CC1=C(N2CCOCC2)/C(=C\c2ccccc2)CC1	2	-5	19	-5	0	3240
Cc1c(C(=O)Nc2ccc(F)cc2)oc2ccc(S(=O)(=O)N3CCC4(CC3)OCCO4)cc12	1	5	3	-1	4	21736*
Fc1ccc(COc2ccc(C(=S)N3CCCC3)cc2)cc1	0	?	-2	-1	1	4188
CCOC(=O)C1C(=O)CC(C)(O)C(C(=O)OCC)C1c1ccccc1OC (stereo unspecified)	-3	1	-12	1	-1	21006*
O=C(Nc1cccc2cccnc12)c1cccnc1	1	7	2	-1	6	18275*
COc1ccc(C(=O)COC(=O)c2cc(=O)c3ccccc3o2)c(OC)c1	4	-8	7	-1	-1	3238
COc1ccc(C2CC(c3ccccc3)=NN2S(=O)(=O)c2ccccc2)cc1 (stereo unspecified)	2	2	5	2	1	3579
COc1ccc(N(CC(=O)NCc2cccc(OC)c2)S(=O)(=O)c2c(C)noc2C)cc1	0	0	2	-2	0	20088*
Cc1cccc(S(=O)(=O)Nc2ccc(-c3nc4ccc(C)cc4s3)cc2)c1	+	-1	24	-2	2	2029
O=C(NCc1ccco1)c1ccc2c(=O)n(Cc3ccco3)c(SCC(=O)N3CCCC3)nc2c1	1	0	-15	-1	-1	21141*
CN[C@H]1CCc2cc(OC)c(OC)c(OC)c2-c2ccc(N(C)CC(OC)OC)c(=O)cc21	2	1	16	4	5	3759
O=c1[nH]n(-c2ccc(Cl)cc2)c(=O)c(Cl)c1Cl	-3	-3	1	0	?	21602*
O=C(O)c1cccc(CSc2nnc(-c3ccco3)o2)c1	7	-3	8	-2	0	5168
O=C(O)Cn1c(-c2cscn2)nc2ccccc21	6	-1	9	-2	0	4413
Cc1cccc(C)c1NC(=O)C1(NC(=O)C2CCCN2C(=O)OC(C)(C)C)CCCCC1 (stereo unspecified)	1	4	6	0	2	21811*
COCCNC(=O)/C(C#N)=C/c1c(N2CCCCCC2)nc2c(C)cccn2c1=O	5	1	1	10	0	3845
COc1ccc(C(=O)Nc2nnc(CCc3ccccc3)s2)c(OC)c1	1	?	-2	0	-2	4249
